Assay results taken from PubChem BioAssay (NCATS).
Records with an inconclusive call do not appear. Entries that show only a call come without a potency. Activity calls are given as the source filed them. The call rests on the fitted dose curve; in most records, active means well fitted inhibition curve with a large enough effect; inconclusive means small, poorly fitted or top-dose-only effect; inactive means flat fitted curve, though single readings scatter. Bridge positions count the residues as written; N and C are the ends. Square brackets hold non-standard residues; d marks the D form. Peptide text beside a SMILES is read from it. * marks the point of attachment. Ileψ(thiazoline)Cys = CC[C@H](C)[C@H](N)C1=N[C@H](C(=O)*)CS1; d(aIle) = CC[C@H](C)[C@@H](N)C(=O)O; dOrn = NCCC[C@@H](N)C(=O)O

Each compound was assayed on ECU (assay: qHTS profiling for inhibitors of Plasmodium falciparum proliferation (AID 504749; further: nearly all actives have a fitted effect of over 60% in size)). Details: P. falciparum in erythrocytes, SYBR Green DNA, 72 h; series mostly up to 12.8 µM.
Outline: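 SYBR Green fluorescence of parasite DNA, read after lysis and overnight dark incubation, measured growth over 72 h in erythrocyte culture at 0.3% parasitemia and 2.5% hematocrit. Data normalised to DMSO and 0.29 uM artemisinin, with plate-drift correction.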
Potency means the concentration at half of the fitted maximal effect.

| SMILES | Potency |
| --- | --- |
| C[C@@H]1C[C@H]2[C@@H]3C[C@H](F)C4=CC(=O)C=C[C@@]4(C)[C@]3(F)[C@H](O)C[C@]2(C)[C@@]1(O)C(=O)CO | inactive |
| C[C@H](O)Cn1cnc2c1c(=O)n(C)c(=O)n2C | inactive |
| CCCCC[C@H](O)/C=C\[C@@H]1[C@H](O)CC(=O)[C@@H]1CCCCCCC(=O)O | inactive |
| CC(=C(CCOP(=O)(O)O)SC(=O)c1ccccc1)N(C=O)Cc1cnc(C)nc1N | inactive |
| NC[C@@H]1O[C@@H](O[C@H]2[C@H](O)[C@H](O[C@@H]3O[C@H](CO)[C@@H](O)[C@H](N)[C@@H]3O)[C@@H](N)C[C@H]2N)[C@H](N)C[C@@H]1O | inactive |
| CCc1c(C)[nH]c2c1C(=O)[C@H](CN1CCOCC1)CC2 | inactive |
| CC[C@H](C)[C@H](N)C1=N[C@H](C(=O)N[C@@H](CC(C)C)C(=O)N[C@@H](CCC(=O)O)C(=O)N[C@@H](C(=O)N[C@H]2CCCCNC(=O)[C@@H](CC(N)=O)NC(=O)[C@@H](CC(=O)O)NC(=O)[C@@H](Cc3cnc[nH]3)NC(=O)[C@@H](Cc3ccccc3)NC(=O)[C@@H]([C@@H](C)CC)NC(=O)[C@@H](CCCN)NC2=O)[C@@H](C)CC)CS1 ({Ileψ(thiazoline)Cys}-LE[d(aIle)]K[dOrn][d(aIle)][dF][dH][dD][dN]; lactam 4-C) | inactive |
| O=C(N/N=C\c1ccc([N+](=O)[O-])o1)c1ccc(O)cc1 | 1780 nM (active) |
| CCOC(=O)O[C@@H](C)OC(=O)[C@@H]1N2C(=O)[C@@H](NC(=O)[C@@H](N)c3ccccc3)[C@H]2SC1(C)C | inactive |
| Cc1ccsc1/C=C\C1=NCCCN1C | inactive |
| O=C(O)COCCN1CCN([C@@H](c2ccccc2)c2ccc(Cl)cc2)CC1 | inactive |
| C#C[C@]1(O)CC[C@@H]2[C@H]3CCC4=CCCC[C@@H]4[C@@H]3CC[C@@]21C | inactive |
| CC1(C)[C@@H](OC(=O)CCC(=O)O)CC[C@@]2(C)[C@H]1CC[C@@]1(C)[C@H]2C(=O)C=C2[C@H]3C[C@](C)(C(=O)O)CC[C@]3(C)CC[C@@]21C | inactive |
| C[C@H](CCC(=O)O)[C@H]1CC[C@@H]2[C@@H]3[C@@H](O)C[C@H]4C[C@@H](O)CC[C@@]4(C)[C@H]3CC[C@@]21C | inactive |
| CN1CCO[C@H](c2ccccc2)c2ccccc2C1 | inactive |
